GPR151 activ = human GPR151 activation. activation, % at 11.2 µM. Q8TDV0. 650,000 tested, 1% active. PathHunter beta-arrestin GPR151 cells, luminescence; in the data active = activation above about 4.9%;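 note: 0% = median of compound wells and 100% = cells with positive control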
FBW7 activator = activators of human E3 ligase FBW7; Q969H0; AlphaScreen FBW7–phospho-cyclin E peptide binding, activator screen; normalized activity (activation), % at 26.1 µM; 650,000 tested, 0.13% active; AID 1259310; in the data active = normalized activity above about 1.9%;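 note: purified mutant Fbw7 with reduced substrate affinity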
Target sequence (Q969H0 whole entry, looked up): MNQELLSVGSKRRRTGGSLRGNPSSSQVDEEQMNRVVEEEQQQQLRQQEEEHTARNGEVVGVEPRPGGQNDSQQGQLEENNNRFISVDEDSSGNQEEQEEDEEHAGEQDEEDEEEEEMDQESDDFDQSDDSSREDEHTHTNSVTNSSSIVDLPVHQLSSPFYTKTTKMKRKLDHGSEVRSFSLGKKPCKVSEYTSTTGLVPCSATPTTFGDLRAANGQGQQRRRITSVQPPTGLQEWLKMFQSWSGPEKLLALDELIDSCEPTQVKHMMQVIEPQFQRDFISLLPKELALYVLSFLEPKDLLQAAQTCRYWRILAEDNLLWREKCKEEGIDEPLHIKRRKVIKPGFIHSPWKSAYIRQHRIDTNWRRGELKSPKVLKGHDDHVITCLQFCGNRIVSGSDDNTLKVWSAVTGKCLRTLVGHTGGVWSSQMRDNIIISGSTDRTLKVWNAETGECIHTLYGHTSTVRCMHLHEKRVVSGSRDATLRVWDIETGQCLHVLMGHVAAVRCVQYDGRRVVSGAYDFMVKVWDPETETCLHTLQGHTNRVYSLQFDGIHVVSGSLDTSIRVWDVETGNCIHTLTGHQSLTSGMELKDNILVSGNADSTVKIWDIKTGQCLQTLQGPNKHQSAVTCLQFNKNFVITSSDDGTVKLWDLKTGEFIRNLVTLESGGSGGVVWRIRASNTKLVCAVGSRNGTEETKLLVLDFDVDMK
TEAD-YAP block = TEAD-YAP interaction inhibition | HEK-TIYL cells, TEAD-Gal4/YAP UAS-luciferase luminescence | inhibition, % at 9.12 µM | 640,000 tested, 1.4% active | AID 1259422; in the data active = inhibition above about 32%;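 note: 0% = median of test compound wells and 100% = reference inhibitor wells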
MITF primary = human MITF inhibition, primary screen. O75030. 650,000 tested, 0.91% active. inhibition, % at 2.6 µM. AlphaScreen MITF homodimerization, bead proximity signal; in the data active = inhibition above about 50%;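 note: 0% = vehicle wells with protein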
* hit, by the source's call. The list is not random: actives were taken first. Their share in the collection is about 3.4%.

SMILES | GPR151 activ | FBW7 activator | TEAD-YAP block | MITF primary
CC(C)n1cnc2c(NC3CCN(Cc4ccccc4)CC3)nc(Nc3ccccc3)nc21 | 0 | 0 | 15 | 8
CCCOC(=O)C1=C(C)NC2=C(C(=O)CC(c3ccc(OC)c(OC)c3)C2)C1c1cccc(C)c1 (configuration not stated) | 2 | 0 | 33* | -10
CC1CCN(C(c2ccncc2)c2ccc3cccnc3c2O)CC1 (configuration not stated) | -3 | 0 | 20 | 89*
CC(C)(C)OC(=O)N/N=C\c1ccc(OC(=O)c2ccco2)cc1 | 3 | 0 | 59* | 11
CCCN(CCC)Cc1c(C(=O)N/N=C/c2ccc(O)cc2O)nnn1-c1nonc1N | 0 | 0 | 71* | 36
Cc1nc(C)n(-c2ccc(Nc3ncc(F)c(-c4cc(F)cc(N5CCOCC5)c4)n3)cc2)n1 | 2 | 0 | -2 | -5
COc1ccc(N2CCN(Cc3cccs3)CC2)cc1 | 1 | -1 | 0 | 55*
O=C1c2ccccc2C(=O)N1/N=C/c1ccc(O)c(O)c1O | 1 | 0 | -5 | 92*
CCCn1c2c(c(O)c(C(=O)NCCN(CC)CC)c1=O)CCCC2 | 1 | 0 | 15 | -4
CC(=O)N(C1=C(N2CCOCC2)C(=O)c2ccccc2C1=O)c1ccccc1 | -3 | 0 | 64* | 12
c1ccc(Nc2nc(N3CCC(N4CCOCC4)CC3)nc3c2ncn3-c2ccsc2)cc1 | 0 | 0 | 33* | 11
O=C(Nc1cc(C(=O)N2CCCC2)ccc1N1CC2CC(C1)c1cccc(=O)n1C2)c1ccc(F)cc1 (configuration not stated) | 1 | 0 | 13 | 4
CC[C@]1(O)C[C@H]2CN(CCc3c([nH]c4ccccc34)[C@H](C)[C@H]2c2cc3c(cc2OC)N(C)[C@H]2[C@@](O)(C(=O)OC)[C@H](C)[C@]4(CC)C=CCN5CC[C@]32[C@@H]54)C1 | 1 | 0 | 65* | 25
COc1cccc(C(=O)/C=C/Nc2ccccc2OC)c1 | -6 | 0 | 64* | 2
COCCNc1ccc2ncc(-c3cccc(CO)c3)n2n1 | 0 | 0 | 33* | -17
Cc1ncn(-c2ccc(Nc3ncc(Cl)c(Nc4ccccc4-c4ncn(C)n4)n3)cc2)n1 | 0 | 0 | 1 | -3
COc1ccc2c(CNCc3ccc(OC(C)C)cc3)c(C(=O)O)[nH]c2c1 | 1 | 0 | 1 | -5
c1ccc(-n2cnc3c(NC4CC4)nc(Nc4cccnc4)nc32)cc1 | -2 | 0 | 42* | 5
O=C1CCCN1CCCNc1nc(N2CCc3ccccc3C2)nc2c1ncn2CCN1CCCC1=O | -1 | 0 | 11 | -3
Cc1ccc(/C=C/C(=O)Nc2cc3c(ccc4ccccc43)oc2=O)cc1 | 1 | 0 | 5 | 3
C/C(=N\NC(=O)c1nnn(-c2nonc2N)c1-c1ccccc1)c1ccccc1O | -1 | 0 | 44* | 22
COc1ccc(/C=C(/C#N)c2nc3c(s2)CC(C)CC3)cc1 (configuration not stated) | 1 | 0 | -12 | 7
CC(=O)c1cccc(NC(=O)CCl)c1 | 1 | 0 | 99* | -4
CCc1nc2sc(C(=O)c3ccc4c(c3)OCO4)c(N)c2cc1C | 0 | 1 | 40* | -5
CCN(CC)S(=O)(=O)c1cccc(C(=O)Nc2ccc(C#N)cc2)c1 | 5 | 0 | 47* | 0
SMILES | GPR151 activ | FBW7 activator | TEAD-YAP block | MITF primary
CC1(C)CC(=O)C2=C(C1)N(c1ncn[nH]1)C(N)=C(C#N)C2c1ccc(Cl)cc1 (configuration not stated) | 0 | 0 | 10 | 10
CN(C)S(=O)(=O)c1ccc(S(=O)(=O)NCc2ccncc2)cc1 | 1 | 0 | 43* | -12
O=C(COc1ccccc1)NC(c1ccccc1)c1cc(Cl)c2cccnc2c1O (configuration not stated) | -1 | 0 | -5 | 0
O=C(c1cccc(N2CCCC2=O)c1)N1CCN(c2cccc(Cl)c2)CC1 | 0 | 0 | 44* | 1
Cc1ccc(NC(=O)/C(=C/c2ccc(N(C)C)cc2)NC(=O)c2ccccc2F)cc1Cl | 1 | 0 | 5 | 3
COc1ccc(-c2cc(-c3c(O)ccc4ccccc34)[nH]n2)cc1 | 2 | 0 | 89* | 4
Cc1noc(C)c1CN1CCN(S(=O)(=O)C2CC2)CC1 | 0 | 0 | 6 | 11
CCOC(=O)C1=CN(C(C)C)C=C(C(=O)OCC)C1c1cccc(OC)c1 | 1 | 8.5* | -2 | -42
COc1ccc(N2CCN(c3ncnc4c3cnn4CCNC(=O)c3cccs3)CC2)cc1 | 1 | 0 | 37* | -7
Fc1ccccc1/C=N/n1c(-c2ccco2)n[nH]c1=S | -1 | 0 | 1 | -9
CC(=O)NCCNC(=O)c1ccc(-c2ccccc2C)nc1NCc1cccnc1 | -1 | 1 | 10 | 26

From PubChem
